Inconclusive results are not listed. The source made the active and inactive calls. The call rests on the fitted dose curve; in most records, active means well fitted curve in the direction sought with a large enough effect; inconclusive means small, poorly fitted or top-dose-only effect, or another doubt; inactive means no such curve, though single readings can be large; an effect the other way counts as inactive or inconclusive.
Key:
[1] = tested on: Nanoluciferase (engineered Oplophorus gracilirostris luciferase); experiment: Primary Nanoluciferase (NLuc) qHTS assay for identification of artifact compounds. (AID 1845222);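 further: NLuc secreted into diluted conditioned medium of S16 cells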
Method in brief: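 Concentration-response data were obtained by luminescence after 5 min with Nano-Glo substrate at 1:100. The enzyme was diluted S16 NLuc-expressing cell medium, preincubated with compound for 15 min at RT. Curves were fitted with a 4-parameter Hill model.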

[2] = Primary redox qHTS assay for identification of artifact compounds. (AID 1845223)
Method in brief: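 Amplex Red (25 uM) and HRP (250 mU/mL) in HBSS, with compounds for 15 min, then 250 uM DTT for 30 min, room temperature, dark. Fluorescence 525/598 nm read; normalized to DMSO and 10 uM DA3003; Hill fit.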

[3] = Quantitative High-Throughput drug screen in 47 multiple myeloma cell lines against the NCATS MIPE library collection: FR4_PLB cell viability assay (AID 1918924; further: nearly all actives have a fitted effect of over 35% in size; further: potency means the concentration at half of the fitted maximal effect)
Method in brief: (§1)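 CellTiter-Glo luminescence (ATP) after 48 h compound exposure, 37C/5% CO2; 500 cells/well; MIPE 4.0 approved/investigational drugs pinned in; DMSO = 100%, media only = 0% viability.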

[4] = Quantitative High-Throughput drug screen in 47 multiple myeloma cell lines against the NCATS MIPE library collection: AMO1_DSMZ cell viability assay (AID 1918927; further: nearly all actives have a fitted effect of over 30% in size; further: potency means the concentration at half of the fitted maximal effect)
Method in brief: as §1

[5] = Quantitative High-Throughput drug screen in 47 multiple myeloma cell lines against the NCATS MIPE library collection: ARP1_JJKsccF8 cell viability assay (AID 1918928; further: nearly all actives have a fitted effect of over 40% in size; further: potency means the concentration at half of the fitted maximal effect)
Method in brief: (§2)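 ATP readout (CellTiter-Glo), 48 h drug incubation, 37 °C/5% CO2, 500 cells per well; normalisation to DMSO (100%) and media-only (0%) controls.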

[6] = Quantitative High-Throughput drug screen in 47 multiple myeloma cell lines against the NCATS MIPE library collection: ARD_JJKsccE7 cell viability assay (AID 1918929; further: potency means the concentration at half of the fitted maximal effect)
Method in brief: as §1

[7] = Quantitative High-Throughput drug screen in 47 multiple myeloma cell lines against the NCATS MIPE library collection: JIM3_ECACC cell viability assay (AID 1918963; further: nearly all actives have a fitted effect of over 35% in size; further: potency means the concentration at half of the fitted maximal effect)
Method in brief: as §1

[8] = Quantitative High-Throughput drug screen in 47 multiple myeloma cell lines against the NCATS MIPE library collection: H1112_PLB cell viability assay (AID 1918967; further: nearly all actives have a fitted effect of over 30% in size; further: potency means the concentration at half of the fitted maximal effect)
Method in brief: as §1

[9] = Quantitative High-Throughput drug screen in 47 multiple myeloma cell lines against the NCATS MIPE library collection: Karpas25_ECACC cell viability assay (AID 1918968; further: nearly all actives have a fitted effect of over 35% in size; further: potency means the concentration at half of the fitted maximal effect)
Method in brief: as §1

[10] = Quantitative High-Throughput drug screen in 47 multiple myeloma cell lines against the NCATS MIPE library collection: Delta47_JCRB cell viability assay (AID 1918925; further: nearly all actives have a fitted effect of over 45% in size; further: potency means the concentration at half of the fitted maximal effect)
Method in brief: as §1

[11] = Quantitative High-Throughput drug screen in 47 multiple myeloma cell lines against the NCATS MIPE library collection: EJM_DSMZ cell viability assay (AID 1918926; further: nearly all actives have a fitted effect of over 30% in size; further: potency means the concentration at half of the fitted maximal effect)
Method in brief: as §1

[12] = Quantitative High-Throughput drug screen in 47 multiple myeloma cell lines against the NCATS MIPE library collection: Karpas620_DSMZ cell viability assay (AID 1918959); further: nearly all actives have a fitted effect of over 30% in size; further: potency means the concentration at half of the fitted maximal effect
Method in brief: as §1

[13] = Quantitative High-Throughput drug screen in 47 multiple myeloma cell lines against the NCATS MIPE library collection: KMM1_JCRB cell viability assay (AID 1918960); further: nearly all actives have a fitted effect of over 30% in size; further: potency means the concentration at half of the fitted maximal effect
Method in brief: as §2

[14] = Quantitative High-Throughput drug screen in 47 multiple myeloma cell lines against the NCATS MIPE library collection: KHM11_PLB cell viability assay (AID 1918962); further: nearly all actives have a fitted effect of over 35% in size; further: potency means the concentration at half of the fitted maximal effect
Method in brief: as §1

[15] = Quantitative High-Throughput drug screen in 47 multiple myeloma cell lines against the NCATS MIPE library collection: KMS27_JCRB cell viability assay (AID 1918970); further: nearly all actives have a fitted effect of over 30% in size; further: potency means the concentration at half of the fitted maximal effect
Method in brief: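 Luminescent ATP read-out (CellTiter-Glo, 5 min at room temperature) after 48 h compound exposure of 500 KMS27_JCRB cells per well; DMSO wells define full viability and media-only wells zero.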

[16] = Quantitative High-Throughput drug screen in 47 multiple myeloma cell lines against the NCATS MIPE library collection: JIM1_ECACC cell viability assay (AID 1918964; further: potency means the concentration at half of the fitted maximal effect)
Method in brief: as §1

[17] = Quantitative High-Throughput drug screen in 47 multiple myeloma cell lines against the NCATS MIPE library collection: INA6_PLB cell viability assay (AID 1918965; further: potency means the concentration at half of the fitted maximal effect; nearly all actives have a fitted effect of over 55% in size)
Method in brief: (§3)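 Myeloma cells (500 per well) were exposed to MIPE 4.0 compounds by pin transfer and incubated 48 hours at 37C, 5% CO2. Viability was read as ATP by CellTiter-Glo luminescence, normalised to DMSO (100%) and media-only (0%) wells.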

[18] = Quantitative High-Throughput drug screen in 47 multiple myeloma cell lines against the NCATS MIPE library collection: KMS12BM_JCRB cell viability assay (AID 1918971); further: nearly all actives have a fitted effect of over 35% in size; further: potency means the concentration at half of the fitted maximal effect
Method in brief: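 We plated 500 myeloma cells per well, pinned in MIPE 4.0 compounds, and incubated for 48 hours at 37C. ATP was then quantified with CellTiter-Glo, with DMSO and media-only wells defining 100% and 0%.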

[19] = Quantitative High-Throughput drug screen in 47 multiple myeloma cell lines against the NCATS MIPE library collection: Karpas417_ECACC cell viability assay (AID 1918961); conditions: Karpas417 myeloma viability, CellTiter-Glo ATP luminescence, 48 h; viability (% of DMSO): at 45.8 µM (top of the series) unless noted; further: potency means the concentration at half of the fitted maximal effect
Method in brief: as §3

[20] = Quantitative High-Throughput drug screen in 47 multiple myeloma cell lines against the NCATS MIPE library collection: JJN3_DSMZ cell viability assay (AID 1918966; further: nearly all actives have a fitted effect of over 50% in size; further: potency means the concentration at half of the fitted maximal effect)
Method in brief: as §1

| SMILES | outcome [1] | outcome [2] | Potency [3] | Potency [4] | Potency [5] | Potency [6] | Potency [7] | Potency [8] | Potency [9] | Potency [10] | Potency [11] | Potency [12] | Potency [13] | Potency [14] | Potency [15] | Potency [16] | Potency [17] | Potency [18] | Potency [19] | Potency [20] |
| --- | --- | --- | --- | --- | --- | --- | --- | --- | --- | --- | --- | --- | --- | --- | --- | --- | --- | --- | --- | --- |
| CCOc1ccn(-c2ccc(F)cc2)c(=O)c1C(=O)Nc1ccc(Oc2ccnc(N)c2Cl)c(F)c1 | inactive | inactive | 18.7 µM (active) | 18.7 µM (active) | 14.8 µM (active) | 18.7 µM (active) | inactive | 13.2 µM (active) | 2.35 µM (active) | – | – | – | – | – | – | – | – | – | – | – |
| CC1(C)CNc2cc(NC(=O)c3cccnc3NCc3ccncc3)ccc21 | inactive | inactive | – | inactive | – | inactive | inactive | – | 2.09 µM (active) | inactive | 2.64 µM (active) | inactive | inactive | inactive | inactive | – | – | – | – | – |
| CC(C)OC(=O)C1=CN(C(=O)c2ccc(F)c(F)c2)CC(C)(C)c2c1[nH]c1ccccc21 | inactive | inactive | inactive | – | inactive | inactive | – | inactive | inactive | inactive | – | – | inactive | – | inactive | – | – | – | – | – |
| O=c1[nH]c(-c2ccc(C(F)(F)F)cc2)nc2c1CSCC2 | inactive | inactive | inactive | inactive | – | inactive | inactive | – | 18.7 µM (active) | – | – | inactive | inactive | – | inactive | inactive | – | – | – | – |
| O=C(c1cc(Cc2n[nH]c(=O)c3ccccc23)ccc1F)N1CCN(C(=O)C2CC2)CC1 | inactive | inactive | inactive | – | inactive | – | – | – | – | – | – | inactive | – | – | – | inactive | 16.6 µM (active) | inactive | – | – |
| CN(C)c1ccc(Nc2nc(N)n(C(=O)c3c(F)cccc3F)n2)cc1 | inactive | inactive | – | 4.69 µM (active) | – | 20.9 µM (active) | 16.6 µM (active) | – | 26.4 µM (active) | 14.8 µM (active) | 20.9 µM (active) | – | 11.8 µM (active) | 20.9 µM (active) | 23.5 µM (active) | 18.7 µM (active) | 1.87 µM (active) | – | 1.66 µM (active) | 20.9 µM (active) |
| S=C(NCc1ccc2c(c1)OCO2)N1CCN(c2ncnc3c2oc2ccccc23)CC1 | inactive | inactive | 27 µM (active) | 2.7 µM (active) | 3.03 µM (active) | 0.855 µM (active) | 5.4 µM (active) | 0.605 µM (active) | 0.303 µM (active) | 1.08 µM (active) | – | 2.41 µM (active) | 1.36 µM (active) | 0.855 µM (active) | 4.29 µM (active) | – | 1.08 µM (active) | 1.91 µM (active) | 4.29 µM (active) | – |
| C[C@@H]1CN(Cc2ccc(F)cc2)[C@@H](C)CN1C(=O)c1cc2c(C(=O)C(=O)N(C)C)cn(C)c2cc1Cl | inactive | inactive | – | 29.6 µM (active) | – | 9.35 µM (active) | 13.2 µM (active) | 13.2 µM (active) | 9.35 µM (active) | 9.35 µM (active) | – | – | – | – | 14.8 µM (active) | – | 20.9 µM (active) | – | – | – |
| COc1cc(Nc2ncc3c(n2)-c2ccc(Cl)cc2C(c2c(F)cccc2OC)=NC3)ccc1C(=O)O | inactive | inactive | inactive | – | – | – | – | inactive | – | – | inactive | – | – | – | – | – | – | inactive | – | inactive |
| CNCc1ccc(-c2[nH]c3cc(F)cc4c3c2CCNC4=O)cc1 | inactive | inactive | inactive | 8.33 µM (active) | inactive | 5.9 µM (active) | – | inactive | inactive | inactive | inactive | inactive | – | – | – | – | 23.5 µM (active) | – | – | inactive |
| O=C(Nc1ccc(F)c(C(F)(F)F)c1)Nc1nnc(-c2ccncc2)s1 | inactive | inactive | 3.32 µM (active) | – | – | inactive | – | – | – | 2.96 µM (active) | 5.9 µM (active) | – | – | – | inactive | – | 2.35 µM (active) | – | – | – |
| COc1c(Cl)cc2c([nH]c3cnccc32)c1NC(=O)c1cccnc1C | inactive | inactive | – | 5.26 µM (active) | – | 3.32 µM (active) | inactive | – | – | 2.96 µM (active) | 3.72 µM (active) | 18.7 µM (active) | – | 2.96 µM (active) | 11.8 µM (active) | – | 2.96 µM (active) | 14.8 µM (active) | 16.6 µM (active) | 18.7 µM (active) |
| CCc1cc(Nc2nccc(-c3c(-c4ccc(OC)c(C(=O)Nc5c(F)cccc5F)c4)nc4ccccn34)n2)c(OC)cc1N1CCC(N2CCN(S(C)(=O)=O)CC2)CC1 | inactive | inactive | 20.9 µM (active) | – | – | 4.69 µM (active) | 18.7 µM (active) | 10.5 µM (active) | 7.43 µM (active) | 5.26 µM (active) | – | – | – | – | – | – | 2.96 µM (active) | – | – | – |
| C#Cc1cccc(Nc2ncnc3cc(OCCOC)c(OCCOC)cc23)c1 | inactive | inactive | 16.6 µM (active) | 1.05 µM (active) | – | 5.9 µM (active) | 9.35 µM (active) | – | – | 4.18 µM (active) | – | 4.69 µM (active) | – | 3.32 µM (active) | 5.26 µM (active) | – | 18.7 µM (active) | 20.9 µM (active) | – | – |

Source: PubChem BioAssay (NCATS)
